Compound activity: PubChem BioAssay, several laboratories
In the library only some 3.3% were active in any assay of this set; here they are far more common.
Jurkat NFkB inh – inhibitors of the PMA/ionomycin-induced NF-kB reporter in Jurkat cells. PMA/ionomycin-induced NF-kB luciferase reporter, luminescence. inhibition, % at 4 µM. hit rate 0.53% among 330,000. AID 435003; in the data active = inhibition above about 50%
697 NFkB inh – inhibitors of the PMA/ionomycin-induced NF-kB reporter in 697 B cells; inhibition, % at 4 µM; 697 B-cell NF-kB luciferase reporter, 16 h; hit rate 0.33% among 330,000; in the data active = inhibition above about 35%
Gli-Sufu antag – blocks Gli-Sufu signaling in a luciferase reporter | Sufu-KO-LIGHT fibroblasts, Gli luciferase reporter luminescence | inhibition, % at 5 µM | hit rate 0.74% among 340,000 | AID 588413;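 active = inhibition above about 55%, limit read from the data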;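 note: 0% = DMSO-treated cells and 100% = wells with medium but no cells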
SMARCA2 activ – activators of SMARCA2 function; MG213 cells, MMTV-luciferase reporter, dexamethasone, overnight; activation, % at 9.1 µM; hit rate 1% among 370,000; in the data active = activation above about 7.8%;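 note: 0% = vehicle wells and 100% = reference activator wells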
esBAF inh – blocks esBAF chromatin remodeling in mouse ES cells. Bmi1-luciferase knock-in reporter, 24 h; 100% = twice the neutral-well signal. reporter increase, % at 12.5 µM. hit rate 2% among 350,000; in the data active = activation above about 40%; inconclusive = no clear call, values can overlap the other calls;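 note: 0% = median of the plate's neutral control wells and 100% = double that signal; a rise in the Bmi1 reporter signal indicates esBAF inhibition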
* hit, by the source's call; ? = inconclusive; nt = no result shown.

SMILES	Jurkat NFkB inh	697 NFkB inh	Gli-Sufu antag	SMARCA2 activ	esBAF inh
Cc1cccc(-c2noc(C3CCCCC3)n2)c1	-102	-152	-127	1	63*
O=c1cc(C(Cl)(Cl)Cl)oc2c1ccc1ccccc12	22	-30	65*	-1	-6
Cc1cc(C)c2[nH]c(O)c(N=Nc3ccc(C(=O)O)cc3)c2c1	-2	-43	1	2	47*
COc1ccc(S(=O)(=O)N2Cc3ccccc3CC2C(=O)Nc2ccc3c(c2)OCO3)cc1 (stereo not drawn)	-19	-16	-3	2	59*
CNc1cc(CSc2ccc(Cl)cc2)nc(C)n1	-52	-46	-53	1	52*
COc1ccc(OCc2cc(C(=O)N3CCC(OC)CC3)no2)c2ccccc12	-76	-80	-3	2	70*
O=C(Oc1ccc(/C=N/NC(=O)c2ccccc2F)cc1)c1ccccc1	-9	-50	-33	0	47*
O=C(N[C@@H]1CC[C@@H](CCNS(=O)(=O)Cc2ccccc2)O[C@H]1CO)c1ccccc1F	nt	nt	nt	nt	0
O=c1/c(=C/c2ccc(O)c([N+](=O)[O-])c2)sc2nc3ccccc3n12	nt	nt	-14	-1	nt
Fc1ccccc1-c1cc2ccccc2cn1	-105	-85	-96	7	61*
N#C[C@@H]1N[C@@H](CO)[C@@H]1c1ccc(C2=CCCCC2)cc1	nt	nt	nt	nt	-3
Cc1noc(C(=O)Nc2ccc(Cl)cc2)c1Cl	18	-2	nt	nt	nt
Cc1noc(C)c1NC(=O)Nc1cccc2c1O[C@H](CN(C)S(=O)(=O)c1cn(C)cn1)[C@H](C)CN([C@@H](C)CO)C2=O	nt	nt	nt	nt	-4
C[C@H](CO)N1C[C@H](C)[C@H](CN(C)Cc2ccccc2)Oc2ncc(C3=CCCC3)cc2C1=O	nt	nt	nt	nt	5
CCn1c(O)c(N=NC(=O)c2ccc(CSc3nncn3C)cc2)c2ccccc21	7	17	4	5	-6
O=C(Cc1ccccc1)N[C@@H]1C=C[C@@H](CC(=O)N2CCOCC2)O[C@H]1CO	nt	nt	nt	nt	0
NS(=O)(=O)c1ccc(CCNc2ccn3nc(-c4ccc(OCCN5CCOCC5)cc4)cc3n2)cc1	nt	nt	nt	-4	8
O=C(C1CC1)N1C[C@H]2[C@@H](c3ccccc31)[C@H](CO)N2C(=O)c1ccccn1	nt	nt	nt	nt	-5
CSc1ncccc1C(=O)Nc1nc2ccc(Oc3ccccc3)cc2s1	-21	-31	-15	-1	45*
CN1CCN(C(=S)SCc2nc(N)nc(Nc3ccc(F)cc3)n2)CC1	-11	-35	8	0	nt
COc1cccc(C(=O)CSc2nccn2C)c1	-33	-47	-7	2	44*
CC(C)NC(=O)Nc1cccc2c1O[C@H](CN(C)C(=O)NC(C)C)[C@@H](C)CN([C@@H](C)CO)C2=O	nt	nt	nt	nt	-2
Cc1noc(C)c1S(=O)(=O)N(C)C[C@@H]1Oc2ccc(NS(=O)(=O)c3cn(C)cn3)cc2CC(=O)N([C@H](C)CO)C[C@H]1C	nt	nt	nt	nt	2
Cc1noc(C)c1S(=O)(=O)Nc1ccc2c(c1)C(=O)N([C@H](C)CO)C[C@H](C)[C@H](CN(C)S(=O)(=O)c1ccc(F)cc1)OCCCC[C@@H](C)O2	nt	nt	nt	nt	7
COc1cc(/C=N/NC(=O)c2nnn(-c3nonc3N)c2C)ccc1OCc1ccc(Cl)cc1	nt	nt	nt	-4	56*
SMILES	Jurkat NFkB inh	697 NFkB inh	Gli-Sufu antag	SMARCA2 activ	esBAF inh
Cc1ccc(S(=O)(=O)NCC[C@@H]2CC[C@H](NC(=O)c3cccc(F)c3)[C@@H](CO)O2)cc1	nt	nt	nt	nt	0
CCN(CC)c1ccc(/C=N\NC(N)=O)cc1	-2	19	-3	-3	nt
Cc1ccc(NC(=O)CNC(=O)c2ccco2)cc1	-10	-16	-21	3	42*
N/C(=N\NC(=O)Nc1ccc(Cl)cc1)c1ccccn1	-37	-18	-16	5	47*
COc1cccc2c1C(=O)c1ccc3ccccc3c1C2=O	-13	-5	-33	nt	47*
CC(=O)c1ccc(Oc2ccc(C(C)=O)cc2)cc1	-44	-44	-66	2	42*
CN(C)c1ccc(/C=C/c2ccc3c4ccccc4ccc3[n+]2-c2ccccc2)cc1	nt	nt	92*	-10	-68
COc1ccc(C(=O)NC(=S)Nc2ccccc2F)cc1	-83	-148	-38	0	nt
Cc1cccc(NC(=O)c2cnn(-c3ccccc3)c2C)c1C	-74	-89	-25	3	63*
Cc1ccc(C(c2nc3ccccc3[nH]2)n2c(-c3ccccc3)nc3ccccc32)cc1 (stereo not drawn)	nt	nt	nt	0	70*
O=C(Oc1ccc(Cl)cc1)N1CCCCC1	-44	-57	-60	6	50*
CN1CCN(C(=O)c2ccc(CSc3ccc(Cl)cc3)cc2)CC1	-13	-13	16	-4	nt
CCn1c(SCc2nc3ccccc3s2)nnc1-c1cccs1	-87	-57	-19	3	50*
CN1CCN(Cc2nc3ccccc3c(=O)n2Cc2nc(-c3cccc([N+](=O)[O-])c3)cs2)CC1	-1	1	16	1	nt
C[C@@H]1CN([C@H](C)CO)C(=O)c2cc(NC(=O)Nc3cccc4ccccc34)ccc2O[C@H]1CN(C)Cc1ccc(Cl)c(Cl)c1	nt	nt	nt	nt	2
CC(C)OC(=O)c1ccc(NC(=O)c2ccco2)cc1	-101	-84	-7	1	61*
NC(=O)c1cc2c3ccccc3ccn2c1-c1ccccc1	nt	nt	5	6	49*
COc1ccc(NC(=O)C2=Cc3cccc(OC)c3OC2)cc1	-63	-25	-84	7.8*	nt
OCCN=c1cc(-c2ccccc2)oc2ccc(Cl)cc12	-40	-15	12	nt	46*
Clc1ccc(Cn2nnc(-c3ccccc3)n2)cc1	-13	-52	-30	1	47*
COc1ccc(-c2cc(-c3ccc(OC)cc3)[nH]n2)cc1	-69	-44	-69	-1	64*
Cc1ccc(NC(=O)CNC(=O)COc2ccccc2)nc1	-3	11	11	-1	-7
CC(=O)Nc1nc(-c2ccc([N+](=O)[O-])cc2)cs1	-22	-33	-29	-3	nt
N#Cc1ccc(Cn2ccnc2C(=O)Nc2ccccc2)cc1	-14	-21	2	-1	nt
COc1ccc(/C=C/c2ccncc2)cc1	-25	-70	-33	5	53*
SMILES	Jurkat NFkB inh	697 NFkB inh	Gli-Sufu antag	SMARCA2 activ	esBAF inh
C[C@@H]1CN([C@@H](C)CO)S(=O)(=O)c2ccc(C#CCN(C)C)cc2O[C@@H]1CN(C)C	nt	nt	nt	nt	-3
O=C([C@@H]1[C@@H](CO)[C@@H]2Cn3c(cccc3=O)[C@@H]2N1CCC(F)(F)F)N1CCCCC1	nt	nt	nt	nt	-14
CCOC(=O)c1ccc(NC(=O)c2nn(C)cc2Br)cc1	-75	-59	-50	0	51*
COCC(=O)N[C@@H]1CC[C@@H](CC(=O)NCc2ccccc2OC)O[C@H]1CO	nt	nt	nt	nt	-2
COc1ccc(C(=O)/C=C(\C)Nc2ccc3c(c2)OCO3)cc1	-40	-40	-65	-1	62*
Cc1scc(C(=O)N/N=C/c2ccc(OC(C)C)cc2)c1C	-34	-43	-43	1	47*
O=C(CCSc1ccc(Cl)cc1)N1CCCCCC1	-67	-58	-43	3	86*
C[C@@H]1CN([C@H](C)CO)C(=O)c2cc(C#CCN(C)C)cnc2O[C@H]1CN(C)Cc1ccc(-c2ccccc2)cc1	nt	nt	nt	nt	-6
